Compound activity deposited in PubChem by National Center for Advancing Translational Sciences (NCATS).
KB-V1 MDR tox: kills drug-selected multidrug resistant KB-V1 cells; Potency, µM (doses to about 46.1 µM), usual class: cytotoxic; 400,000 compounds, 3.4% hits; AID 1347076; KB-V1 MDR cells viability, CellTiter-Glo, 72 h; also: nearly all actives have a fitted effect of over 60% in size
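Cells of the MDR subline KB-V1 are plated, dosed with compound at multiple concentrations, and incubated 72 h at 37 degrees C; CellTiter-Glo is then added and luminescence read after 10 min.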
HT1080 IDH1KD tx: kills HT-1080 cells with IDH1 knockdown. HT-1080 IDH1 knockdown viability, ATP luminescence, 48 h. Potency, µM (doses to about 46.1 µM), without a hit: top-dose activity, negative = toxicity, most hits filed as cytotoxic. 360,000 compounds, 2% hits. AID 686971;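 also: 0% = DMSO wells and -100% = cell-free medium wells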
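IDH1KD HT-1080 cells, 750/well, RPMI + 5% FBS; compound pinned after 2 h settling; 48 h, 37 °C; CellTiter-Glo luminescence; % activity normalised to DMSO and no-cell wells; curves fitted, classed by r2 and efficacy.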
HT1080NT lethal: kills 2HG-producing HT-1080-NT fibrosarcoma cells; HT-1080-NT fibrosarcoma viability, CellTiter-Glo ATP luminescence, 48 h; Potency, µM (doses to about 46.1 µM), without a hit: top-dose activity, negative = less viability, usual class: cytotoxic; 360,000 compounds, 1.6% hits; AID 686970;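 also: NT is the 2HG producing partner of a matched IDH1 knockdown line; 0% = DMSO-treated cells and -100% = media-only wells without cells; nearly all actives have a fitted effect of over 55% in size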
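HT-1080-NT; 750 cells/well; 5% FBS RPMI; 48 h compound, 37 degrees C; CellTiter-Glo luminescence; curve fitting and curve-class assignment.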
KB-3-1 tox: kills parental KB-3-1 adenocarcinoma cells. KB-3-1 viability, CellTiter-Glo ATP luminescence, 72 h. Potency, µM (doses to about 46.1 µM), most hits filed as cytotoxic. 400,000 compounds, 1.4% hits. AID 1347075; also: nearly all actives have a fitted effect of over 60% in size
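KB-3-1 cells, DMEM (no phenol red) + 10% FBS; compound by pin transfer, 72 h, 37 °C. Readout: CellTiter-Glo luminescence after 10 min. Data normalized, curve-fitted.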
* hit, by the source's call. The list is not random: actives were taken first. Their share in the collection is about 5.7%. Calls follow the shape of the dose curve; as a rule, active = well fitted curve in the direction sought with a large enough effect; inconclusive = small, poorly fitted or top-dose-only effect, or another doubt; inactive = no such curve, though single readings can be large; an effect the other way counts as inactive or inconclusive. Unless noted, % is scaled to controls: 0 for no effect and ±100 for the full control effect; potency is read from the fitted curve at half-maximal effect.

For CN(C)S(=O)(=O)Oc1ccsc1C(=O)Nc1ccc(Cl)c(Cl)c1 the results were KB-V1 MDR tox inconclusive, HT1080 IDH1KD tx inconclusive, HT1080NT lethal -30% and KB-3-1 tox inactive.
Screening COC(=O)c1sc(N2C(=O)c3oc4cc(C)c(C)cc4c(=O)c3C2c2ccccc2F)nc1C (stereo unspecified) returned KB-V1 MDR tox inactive and KB-3-1 tox inactive.
For O=C1NC(Cc2ccc(O)cc2)c2nc3ccc(Cl)cc3c(=O)n2-c2cc3ccccc3cc21 (stereo unspecified) the results were KB-V1 MDR tox inconclusive, HT1080 IDH1KD tx inconclusive, HT1080NT lethal 15µM* and KB-3-1 tox inconclusive.
O=C(NC1CCCCC1)C(c1ccc(O)cc1)N(CC1CCCO1)C(=O)C1COc2ccccc2O1 (stereo unspecified) was read as KB-V1 MDR tox 21µM*, HT1080 IDH1KD tx 4.6µM*, HT1080NT lethal 4.6µM* and KB-3-1 tox inactive.
Cc1ccccc1S(=O)Cc1ccc(C(=O)NC2CCCCCC2)o1 (stereo unspecified) was read as KB-V1 MDR tox inactive and KB-3-1 tox inactive.
For CCOC(=O)COc1ccc(S(=O)(=O)Nc2cccc(SC)c2)cc1 the results were KB-V1 MDR tox inactive, HT1080 IDH1KD tx inconclusive, HT1080NT lethal 10µM* and KB-3-1 tox inactive.
`CCOC(=O)c1sc2nccc(N(C)C)c2c1N=CNOC` gave KB-V1 MDR tox inconclusive, HT1080 IDH1KD tx 9%, HT1080NT lethal 15% and KB-3-1 tox inconclusive.
CC(O)(c1ccc(F)c(F)c1)c1nc(-c2cccc(C(F)(F)F)c2)cs1 (stereo unspecified) was read as KB-V1 MDR tox inactive, HT1080 IDH1KD tx inconclusive, HT1080NT lethal inconclusive and KB-3-1 tox inactive.
`CCc1ccc2oc(-c3cc(NC(=O)c4cc([N+](=O)[O-])ccc4N4CCOCC4)ccc3Cl)nc2c1` gave KB-V1 MDR tox inactive and KB-3-1 tox inactive.
For O=C(O)c1cccc(N/N=C/c2cc(Br)cc(Br)c2O)c1 the results were KB-V1 MDR tox inactive, HT1080 IDH1KD tx -8%, HT1080NT lethal -11% and KB-3-1 tox inactive.
Screening O=C(NCCc1ccccc1)C(=O)NCC(c1ccc2c(c1)OCO2)N1CCOCC1 (stereo unspecified) returned KB-V1 MDR tox inconclusive and KB-3-1 tox inactive.
Screening Cc1ccc(C)c(NC(=O)CN(C)C(=O)c2ccc(-c3cccc(C(F)(F)F)c3)o2)c1 returned KB-V1 MDR tox 18µM*, HT1080 IDH1KD tx 5%, HT1080NT lethal -3% and KB-3-1 tox inactive.
COC(=O)[C@@]1(Cc2ccc(OC)cc2)[C@@H]2C(=CC(=O)[C@H]2CC(=O)C(=O)N2CCCC2)CN1C(=O)c1ccccc1 was read as KB-V1 MDR tox inconclusive, HT1080 IDH1KD tx 21µM*, HT1080NT lethal inconclusive and KB-3-1 tox 9.2µM*.
Screening Brc1cnc2nc(SCc3nc4ccccc4[nH]3)[nH]c2c1 returned KB-V1 MDR tox inactive, HT1080 IDH1KD tx -1%, HT1080NT lethal 1% and KB-3-1 tox inactive.
For O=C(O)c1cc(-c2ccccc2)nn1Cc1ccccc1 the results were KB-V1 MDR tox inactive and KB-3-1 tox inactive.
For COc1cccc(-c2cccc(-c3nc(C(=O)NCc4ccc5c(c4)OCO5)cc4c3[C@H](CCO)N(S(=O)C(C)(C)C)C4)c2)c1 (stereo partly specified) the results were KB-V1 MDR tox inactive, HT1080 IDH1KD tx inconclusive, HT1080NT lethal inconclusive and KB-3-1 tox inactive.
For CCOc1ccc(C2c3c(oc4ccc(C)cc4c3=O)C(=O)N2c2nc(C)c(C)s2)cc1OC (stereo unspecified) the results were KB-V1 MDR tox inactive and KB-3-1 tox inactive.
O=C(Nc1ccon1)c1ccc2c(c1)OCO2 was read as KB-V1 MDR tox inactive, HT1080 IDH1KD tx -2%, HT1080NT lethal 1% and KB-3-1 tox inactive.
CCCc1cc(N2CCCC(C(=O)Nc3cc(Cl)ccc3OC)C2)n2ncnc2n1 (stereo unspecified) was read as KB-V1 MDR tox 13µM*, HT1080 IDH1KD tx -2%, HT1080NT lethal 14% and KB-3-1 tox inactive.
For O=C(COc1ccccc1)Nc1ccc(-c2nnc(-c3ccco3)o2)cc1 the results were KB-V1 MDR tox inactive, HT1080 IDH1KD tx 12µM*, HT1080NT lethal 9.2µM* and KB-3-1 tox inactive.
Screening O=S(=O)(c1ccccc1)N1CCC(O)(CSc2ccc(Cl)cc2)CC1 returned KB-V1 MDR tox 23µM*, HT1080 IDH1KD tx -15%, HT1080NT lethal inconclusive and KB-3-1 tox inconclusive.
For CC(=O)c1c(C)nn(CC(O)COc2ccc3c(c2)CCC3)c1C (stereo unspecified) the results were KB-V1 MDR tox 10µM*, HT1080 IDH1KD tx -13%, HT1080NT lethal inconclusive and KB-3-1 tox inactive.
COc1ccc(N2CCN(CCCNC(=O)c3ccc4nc(N5CCCCC5)sc4c3)CC2)cc1 was read as KB-V1 MDR tox inactive and KB-3-1 tox inactive.
Screening COc1ccc(Cn2c(C3CC3)nc3ccc(NC(=O)c4cccnc4)cc3c2=O)cc1 returned KB-V1 MDR tox inconclusive, HT1080 IDH1KD tx 10µM*, HT1080NT lethal 10µM* and KB-3-1 tox 5.8µM*.
`O=S(=O)(NCC(c1ccc2c(c1)OCO2)N1CCN(c2ccccc2)CC1)c1ccccc1` (stereo unspecified) gave KB-V1 MDR tox inactive, HT1080 IDH1KD tx -15%, HT1080NT lethal -16% and KB-3-1 tox inconclusive.
CC(C)N1C(=O)/C(=C\c2nc3ccccc3c(=O)[nH]2)c2ccccc21 was read as KB-V1 MDR tox inactive, HT1080 IDH1KD tx inconclusive, HT1080NT lethal inconclusive and KB-3-1 tox 18µM*.
`Cc1cc2c(cc1C)C(c1ccccc1Br)CC(=O)N2` (stereo unspecified) gave KB-V1 MDR tox 23µM*, HT1080 IDH1KD tx -9%, HT1080NT lethal -5% and KB-3-1 tox 18µM*.
Screening O=C(Nc1cccc(S(=O)(=O)N2CCCCC2)c1)c1ccc2c(=O)n3c(nc2c1)CCCCC3 returned KB-V1 MDR tox 5.8µM*, HT1080 IDH1KD tx inconclusive, HT1080NT lethal -19% and KB-3-1 tox 12µM*.
Screening O=C(CSc1ccc(-c2ccco2)nn1)Nc1ccccc1 returned KB-V1 MDR tox 18µM*, HT1080 IDH1KD tx -10%, HT1080NT lethal 6% and KB-3-1 tox inactive.
CCC(=O)Nc1ccc(N2CCN(C(=O)c3ccccc3C)CC2)cc1 was read as KB-V1 MDR tox inactive, HT1080 IDH1KD tx 3%, HT1080NT lethal 21% and KB-3-1 tox inactive.
CCCC1NC(=O)c2cc3ccccc3cc2-n2c1nc1ccc(C)cc1c2=O (stereo unspecified) was read as KB-V1 MDR tox inconclusive, HT1080 IDH1KD tx 2%, HT1080NT lethal 7% and KB-3-1 tox inactive.
For CCN1CCN(c2cc(C)c3cc(NC(=S)N4CC(C)CC(C)C4)ccc3n2)CC1 (stereo unspecified) the results were KB-V1 MDR tox inactive, HT1080 IDH1KD tx 16µM*, HT1080NT lethal inconclusive and KB-3-1 tox inactive.
CC1(C)N=C(SCc2ccc(F)cc2)c2ccccc2N1 was read as KB-V1 MDR tox inconclusive and KB-3-1 tox inactive.
Screening COc1nc(N2CCCCCC2)nc(N2CCCCCC2)n1 returned KB-V1 MDR tox 15µM*, HT1080 IDH1KD tx -19%, HT1080NT lethal -7% and KB-3-1 tox inconclusive.
`COc1ccc(S(=O)(=O)c2cn(C)c3cc(N4CCCCCC4)c(F)cc3c2=O)cc1` gave KB-V1 MDR tox inactive and KB-3-1 tox inactive.
For CCC(=O)N1c2ccccc2CC1C(=O)NCCc1ccc(OC)c(OC)c1 (stereo unspecified) the results were KB-V1 MDR tox inactive and KB-3-1 tox inactive.
